# Source: the supplement of paper PMC6555819
# Assays:
# Assay in all cases: PBM binding z-score (relative to random genomic background probes); higher = stronger binding; sequences stand for … in GC…GCGATTGACAGCGTAGAATGAAGG
# [1] = system: RARb homodimer (NR concentration 270 nM)
# In short: (§1)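 Binding z-scores take random background probes as their reference. They come from custom Agilent 4×180K protein-binding microarrays incubated 1 h with ligand-free nuclear receptor dimers, with antibodies against each partner (one per run) detecting binding. Scanned fluorescence was regression-normalized.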
# [2] = system: RARg:RXRa (NR concentration 270 nM, RXRa partner concentration 90 nM)
# In short: as §1
# [3] = system: RARg homodimer (NR concentration 270 nM)
# In short: as §1
# [4] = system: RXRa DBDmut IVT, anti-RXR (DBD mutation: RXRa K156A/R161A, NR concentration 90 nM)
# In short: as §1
# [5] = system: RXRa homodimer (NR concentration 180 nM)
# In short: as §1
# [6] = system: THRa:RXRa (NR concentration 90 nM, RXRa partner concentration 90 nM)
# In short: as §1
# [7] = system: THRa homodimer (NR concentration 90 nM)
# In short: as §1
# [8] = system: VDR homodimer (NR concentration 270 nM)
# In short: as §1
Sequence,PBM binding z-score [1],PBM binding z-score [2],PBM binding z-score [3],PBM binding z-score [4],PBM binding z-score [5],PBM binding z-score [6],PBM binding z-score [7],PBM binding z-score [8]
CCTAGCAGGCTAATCTGGGTCACTCAAGGCTTGA,1.8,0.393,0.769,0.246,0.687,3.19,0.623,0.114
CGAACTAGGTCATCCAGGACTGTGAATACATTGA,2.93,4.02,4.47,2.26,2.62,2.95,1.17,1.39
GCGACTGGGGCAAAGCATGTTACCATAAGGTTGG,0.192,0.235,0.278,0.0488,0.0784,0.269,-0.43,-0.625
GCTAGCAGGCCATTTGGGTAACTCAATGACGGGC,-0.555,-0.388,-0.283,-0.499,-0.0687,-0.0773,-0.78,-0.461
CTCTAAAGGTCGGTTGAGGTGAGTATACGGATAA,2.4,3.06,3.15,1.52,2.44,5.16,1.17,0.546
AGAAGGAGGTTACCAAAGATCAGGGAAACGCTTG,1.11,1.66,1.54,-0.25,2.27,1.73,0.244,0.128
AATACAGGGTCACTCGGCCAGAGTAGGTACGAAT,3.24,5.28,5.06,3.27,5.63,3.4,0.907,2.84
CCTACTGGGCCAAAGGTAATTGATTCCAATGCTC,0.00337,0.0107,0.0633,-0.288,0.00386,0.0403,-0.123,-0.113
GTACCAAGGTGAATTGGTCGTTGATGAGTAGGCG,0.471,0.331,0.444,-0.385,0.215,1.17,0.25,-0.534
CGTCACAGTTCAACTAAGGTAACGTAAAGCACGC,2.56,3.25,3.37,3.38,2.76,5.11,2.19,2.16
ACTCGGAGTACAAAGGTCAGAGCTACGCCAGTGA,4.27,5.22,4.7,2.11,5.37,2.64,-0.258,1.63
CCTTACGGGACACGAGGTTATAGCACGACGAGCG,1.03,1.49,1.14,-0.0752,1.19,1.77,0.83,0.544
ATCTCTAGGTAACCAAGTTCAGTGCATGCCGAAC,1.69,0.735,0.952,1.12,0.814,1.62,0.968,3.1
CCTACTGTGCCACGAAAGGTCATTGATTCAGTGA,4.67,4.41,3.73,1.43,4.76,3.46,1.67,2.34
CCTCGGAGGACAGAAGGTCACAGCTGTCCGCTTT,4.26,4.72,4.05,0.581,3.83,3.36,0.632,0.765
CGAACTAGGTCAAGGACAGTGATTCTCCGCACGC,3.36,3.83,4.62,1.49,2.77,3.42,2.19,0.466
CCTACTGGGCCAAGGTCATGGATCAGTCAAAGCA,3.54,4.16,3.48,-0.0426,3.95,3.71,2.5,1.68

Sequence,PBM binding z-score [1],PBM binding z-score [2],PBM binding z-score [3],PBM binding z-score [4],PBM binding z-score [5],PBM binding z-score [6],PBM binding z-score [7],PBM binding z-score [8]
ATCTCTAGGTAGGACTCAGTTCAGTGAAGAACGC,0.778,0.159,0.0916,0.747,0.071,0.569,0.909,1.66
GGAACTAGGGCATTCGAGTTGATAGCATGGCGAT,0.555,0.292,0.971,0.774,0.131,2.13,-0.433,0.769
TCTATTTGGTCACGGAGGTCACACACGACGGGTA,4.61,4.91,5.19,1.87,5.34,3.82,3.38,3.22
CGTCCAAGGTCAGAGGTCAGTGAAGAGATGACGG,5.38,7.02,7.05,2.66,7.78,4.58,2.42,2.61
AGTCAAAGTTCAGGACGAGGTAACGAAAAGCACG,2.94,4.74,4.62,2.71,3.34,3.75,1.77,2.11
CTGACTGGGGCAAAGGTTACCATACTCAGTACGA,2.6,3.83,2.21,0.587,4.06,2.08,0.233,0.376
TTTCAAAGTTCAAAGGTAACGTAAGTATCCACAC,3.87,6.29,5.88,4.68,7.2,3.58,0.252,4.68
GCAGACAGGTGAAACTCAGGTAACTCAGGGTGGC,0.42,1.03,0.566,-0.185,0.901,2.7,0.521,-0.73
ACAGACAGGTGCGTGAAGGTAACTCAGCTGGACG,-0.567,-0.319,-0.0259,-0.249,-0.0792,-0.227,-0.945,-0.569
AATACAGGGTCATCGTAGGCCATAGTACGCACAG,3.72,5.77,4.97,3.55,6.52,4.94,1.54,3.64
TCTATTAGTTGAAGGGCTACCGACGAGTCCGTTT,0.0763,0.0303,0.0781,1.63,0.354,-0.151,-0.0569,1.04
CTACCAAGGTGAACAAGGTCGTTGAATACTATTC,2.13,1.97,1.95,1.24,1.98,3.25,1.83,2.1
CCTACTGGGCCACGAGAGGTCATTGATTCAGTGA,3.75,3.95,3.64,0.702,4.15,4,1.33,3.47
CGAACGAGGGCGTGAGTTGATAGCAAATGCCGAT,-0.277,0.0501,-0.0612,1.36,0.221,0.142,-0.691,0.785
CGACCAAGGTCATAGGAGGTCAGTGAAGACAGAT,5.12,6.79,7.3,3.53,6.92,5.03,2.69,4.77
CCTCGGAGGACAACAGGAGGTCTGAGCTGCCAGA,0.507,0.123,0.881,-0.213,-0.493,0.56,-0.246,-0.289
CCTTACGGGTCAAGGTTATTGCACGGGTGGTACG,3.5,4.83,4.5,0.197,5.06,3.04,0.977,1.95
